Results filed as inconclusive are left out. Where a call stands in place of a potency, no number is given. Calls of active or inactive are those of the source. Calls come from the whole dose curve; as a rule, active = well fitted cell-killing curve with a large enough effect; inconclusive = small, poorly fitted or top-dose-only effect, or effect the other way; inactive = flat fitted curve, though single readings scatter.
Test system: JEG-3
Experiment: Primary qHTS to identify gynecologic anti-cancer compounds using libraries of approved drugs and bioactive compounds (AID 1345084); note: nearly all actives have a fitted effect of over 55% in size
Settings: Gynecologic cancer cell panel viability, ATPlite luminescence, 48 h; series mostly up to 57.5 µM
Procedure, shortened: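 Measured: luminescence after ATPlite addition (15 min, RT). Exposure: 48 h, 37 C, 5% CO2.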

SMILES	activity change, negative = cytotoxicity	Potency
CC1(C)CC[C@]2(C(=O)O[C@@H]3O[C@H](CO)[C@@H](O)[C@H](O)[C@H]3O)CC[C@]3(C)C(=CCC4[C@@]5(C)CC[C@H](OC6OC(C(=O)O)C(OC7OC(CO)C(O)C(O)C7O)C(O)C6O)C(C)(C)C5CC[C@]43C)C2C1 (some centres undefined)	9.79% [at 11.6 µM] (inactive)	–
COc1cccc(CN(C(=O)CC(C)(C)C)C2CC(C(=O)N3CCNCC3)N(Cc3ccc4c(c3)OCO4)C2)c1 (centres undefined)	–	inactive
C/C=C(/C)C(=O)OC1CC(C)(C)CC2C3=CCC4C5(C)CCC(OC6OC(C)C(OC7OC(C(=O)O)C(O)C(OC8OC(CO)C(O)C(O)C8OC8OC(CO)C(O)C(O)C8O)C7O)C(O)C6O)C(C)(C)C5CCC4(C)C3(C)C(OC(=O)/C=C/C=C/C=C/CCC)C(OC(C)=O)C12CO (centres undefined)	-5.73% [at 6.55 µM] (inactive)	–
Cc1ccc(-c2c(-c3nn(C)c4ncnc(N5CC[C@H](N6CCCCC6)C5)c34)cnn2C)cc1	–	inactive
O=C(/C=C/C=C/c1ccc2c(c1)OCO2)N1CCCCC1	–	inactive
O=C(O)c1cc(O[C@@H]2O[C@H](CO)[C@@H](O)[C@H](O)[C@H]2O)ccc1O	–	inactive
Nc1nc(COC(=O)c2ccc([N+](=O)[O-])cc2)nc(Nc2ccccc2)n1	–	inactive
C[C@@H]1O[C@@H](O[C@H]2[C@H](O[C@H]3[C@H](O[C@H]4CC[C@@]5(C)C(CC[C@]6(C)C5CC=C5[C@@H]7CC(C)(C)C[C@@H](O)[C@]7(C)CC[C@]56C)[C@@]4(C)CO)O[C@H](C(=O)O)[C@@H](O)[C@@H]3O)O[C@H](CO)[C@H](O)[C@@H]2O)[C@H](O)[C@H](O)[C@H]1O (some centres undefined)	7.46% [at 11.6 µM] (inactive)	–
COc1cc(CO)ccc1O[C@@H]1O[C@H](CO)[C@@H](O)[C@H](O)[C@H]1O	–	inactive
COC(=O)c1c(CC=C(C)C)c(OC2OC(CO)C(O)C(O)C2O)c2ccccc2c1OC1OC(CO)C(O)C(O)C1O (centres undefined)	–	inactive
COc1ccc(C2(O)c3c(ccc4c3OC(C)(CCC=C(C)C)C=C4)NC(=O)C2OC)cc1 (centres undefined)	–	inactive
Cc1ccc(C)c(NC(=O)CNS(=O)(=O)c2ccc3[nH]c(=O)oc3c2)c1	–	inactive
CO[C@H]1c2cc(C(C)C)c(O)c(O)c2[C@@]23CCCC(C)(C)C2[C@@H]1OC3=O (some centres undefined)	–	inactive
COc1cc(C(C)=O)ccc1O[C@@H]1O[C@H](CO[C@@H]2OC[C@@H](O)[C@H](O)[C@H]2O)[C@@H](O)[C@H](O)[C@H]1O	–	inactive
COC(=O)c1[nH]c(=O)c2ccccc2c1-c1ccc[nH]1	–	inactive
CN[C@H](CNC(=O)N1CCC[C@@H]([C@@H](OCCNC(=O)OC)c2cccc(Cl)c2)C1)C[C@H]1CCCOC1	–	inactive
O=C(O)CCc1cc2ccoc2cc1O[C@@H]1O[C@H](CO)[C@@H](O)[C@H](O)[C@H]1O	–	inactive
CC(C)[C@@H](C(=O)O)N1Cc2c(cc(O)c3c2O[C@]2(C3)[C@H](C)CCC3C(C)(C)[C@H](O)[C@H](O)C[C@@]32C)C1=O (some centres undefined)	–	inactive
CCOC(=O)CSc1nc2c(sc3ccccc32)c(=O)n1CCCN1CCCC1	–	inactive
CC1CCC2(C(=O)O)CCC3(C)C(=CCC4C5(C)CCC(O)C(C)(C(=O)O)C5CCC43C)C2C1(C)O (centres undefined)	–	inactive

SMILES	activity change, negative = cytotoxicity	Potency
Cc1ccccc1N1CCN(S(=O)(=O)C[C@]23CC[C@H](C[C@@H]2NC(=O)[C@@H](N)CCS(C)(=O)=O)C3(C)C)CC1	–	inactive
C/C=C(\C)C(=O)OCC1OC(OCC2OC(OC3(CO)OC(CO)C(O)C3O)C(O)C(O)C2O)C(O)C(O)C1O (centres undefined)	–	inactive
COc1ccc(/C=C/C(=O)O[C@@H]2[C@@H](OC(C)=O)[C@@H](OC(C)=O)[C@H](O[C@H]3[C@@H]4C=CO[C@@H](O[C@@H]5O[C@H](CO)[C@@H](O)[C@H](O)[C@H]5O)[C@@H]4[C@@]4(CO)O[C@@H]34)O[C@H]2C)cc1	–	inactive
CC1=C2C[C@@]3(C)[C@@H](CCC[C@@H]3C)C[C@@]2(O)OC1=O	–	inactive
COC(=O)/C=C/c1ccc(O[C@@H]2O[C@H](CO)[C@@H](O)[C@H](O)[C@H]2O)cc1	–	inactive
FC(F)(F)Oc1ccc(-c2ccc3nnc(C(F)(F)F)n3c2)cc1	–	inactive
C=C(C(=O)O)C1CC(OC(=O)CC(C)CC)C2(C)CCCC(=C)C2C1 (centres undefined)	–	inactive
CC(C)(O)C1CC=C(C(=O)OC[C@H]2O[C@@H](OC(=O)C3=CCC(C(C)(C)O)CC3)[C@H](O)[C@@H](O)[C@@H]2O)CC1 (some centres undefined)	–	inactive
N#Cc1ccc(C2CCCc3cncn32)cc1 (centres undefined)	–	inactive
C[C@@H]1O[C@@H](O[C@@H]2[C@@H](O)[C@H](O[C@@H]3[C@@H](O)[C@@H](O)[C@H](O[C@H]4[C@H](OC(=O)[C@]56CCC(C)(C)C[C@H]5C5=CCC7[C@@]8(C)C[C@H](O)[C@H](O[C@@H]9O[C@H](C(=O)O)[C@@H](O)[C@H](O)[C@H]9O)[C@@](C)(CO)C8[C@H](O)C[C@@]7(C)[C@]5(C)C[C@H]6O)O[C@@H](CO)[C@@H]4O)O[C@H]3C)OC[C@H]2O)[C@H](O)[C@H](O)[C@H]1O (some centres undefined)	3.64% [at 6.55 µM] (inactive)	–
C=C1C2CCC3C(CCC4[C@@]3(C)CCC[C@@]4(C)C(=O)O)(C2)[C@@H]1OC(=O)/C(C)=C\C (some centres undefined)	–	inactive
O=C(O)c1cccc(C(=O)CCC2OC(n3cnc4c(=O)[nH]cnc43)C(O)C2O)c1 (centres undefined)	–	inactive
CC1(CO)CCCC2(C)C1C(OC(=O)c1ccccc1)CC1C(=O)OCC12O (centres undefined)	–	inactive
CC1C2=CC(=O)OC2(O)CC2C1C(O)CC1C(C)(CO)CCCC21C (centres undefined)	–	inactive
COc1cc2c(cc1OC)N1C(=O)C[C@@]34C=CC[N@+]5([O-])CC[C@H]2[C@H](CC3)[C@@]145	–	inactive
CCCN1CCC[C@@H](c2cccc(S(C)(=O)=O)c2)C1	–	inactive
CC1CCC2(C(=O)OC3OC(CO)C(O)C(O)C3O)CCC3(C)C(=CCC4C5(C)CCC(O)C(C)(CO)C5CCC43C)C2C1(C)O (centres undefined)	–	inactive
COc1ccc(Oc2c(Cl)cnn(C3c4ccccc4-c4ccccc43)c2=O)cc1	–	inactive
Cc1nnc(-c2sc(NC(=O)[C@H](C(C)C)n3c(=O)[nH]c4ccccc4c3=O)nc2C)o1	–	inactive
